Experimental data: PubChem BioAssay AID1159580 (chemical genetic matrix, 2015)
Out of some 5,500 compounds screened, about 2,000 (36%) were called active. Another 18% or so got no clear call; they are omitted. Cut-off read from the data, not from the text of the source: active = normalized growth mostly below about 0.91 (no sharp cut-off); inconclusive = no clear call, values can overlap the other calls; inactive = mostly above about 0.92. The list shows a part of the results.

Experiment: chemical genetic growth profiling, strain panel (AID 1159580);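 note: tested at 20 µM; growth read once vehicle control cultures reached saturation at 30 °C; 1 = growth at the plate median or of vehicle wells; lower values mean less growth of the strain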
Conditions: growth OD

Measured: normalized growth

C[C@H]1CC2C([C@@H](O)C[C@@]3(C)C2CC[C@]3(O)C(=O)CO)[C@@]2(C)C=CC(=O)C=C12 (some centres not stated)
inactive: S. cerevisiae deletion strains, locus YJR075W, strain HOC1, stronger effect = lower value 1.01 | S. cerevisiae deletion strains, locus YKL009W, strain mrt4, stronger effect = lower value 0.997 | S. cerevisiae deletion strains, locus YKL068W, stronger effect = lower value 0.999 | S. cerevisiae deletion strains, locus YKL085W, strain MDH1 (second series), stronger effect = lower value 1 | S. cerevisiae deletion strains, locus YKL085W, strain MDH1, stronger effect = lower value 1 | S. cerevisiae deletion strains, locus YKL160W, strain elf1, stronger effect = lower value 0.975 | S. cerevisiae deletion strains, locus YKL190W, strain CNB1, stronger effect = lower value 0.995 | S. cerevisiae deletion strains, locus YKR001C, strain vps1, stronger effect = lower value 1.02 | S. cerevisiae deletion strains, locus YKR026C, strain gcn3, stronger effect = lower value 0.999 | S. cerevisiae deletion strains, locus YKR091W, strain srl3, stronger effect = lower value 1.01 | S. cerevisiae deletion strains, locus YLL001W, strain dnm1, stronger effect = lower value 0.96 | S. cerevisiae deletion strains, locus YLL026W, stronger effect = lower value 0.982 | S. cerevisiae deletion strains, locus YLL041C, strain sdh2, stronger effect = lower value 1.01 | S. cerevisiae deletion strains, locus YLR027C, strain aat2, stronger effect = lower value 0.985 | S. cerevisiae deletion strains, locus YLR039C, strain RIC1, stronger effect = lower value 0.982 | S. cerevisiae deletion strains, locus YLR058C, strain SHM2, stronger effect = lower value 0.999 | S. cerevisiae deletion strains, locus YLR102C, strain apc9, stronger effect = lower value 1.02 | S. cerevisiae deletion strains, locus YLR113W, strain HOG1, stronger effect = lower value 1.03 | S. cerevisiae deletion strains, locus YLR221C, strain rsa3, stronger effect = lower value 1.01 | S. cerevisiae deletion strains, locus YLR258W, strain gsy2, stronger effect = lower value 1.01 | S. cerevisiae deletion strains, locus YLR262C, strain YPT6 (second series), stronger effect = lower value 0.968 | S. cerevisiae deletion strains, locus YLR262C, strain YPT6, stronger effect = lower value 0.996 | S. cerevisiae deletion strains, locus YLR268W, strain sec22, stronger effect = lower value 1.07 | S. cerevisiae deletion strains, locus YLR320W, strain mms22, stronger effect = lower value 0.989 | S. cerevisiae deletion strains, locus YLR330W, strain CHS5, stronger effect = lower value 0.999 | S. cerevisiae deletion strains, locus YLR342W, strain FKS1 (second series), stronger effect = lower value 1.01 | S. cerevisiae deletion strains, locus YLR342W, strain FKS1, stronger effect = lower value 0.985 | S. cerevisiae deletion strains, locus YLR357W, strain rsc2, stronger effect = lower value 0.996 | S. cerevisiae deletion strains, locus YLR370C, strain arc18, stronger effect = lower value 0.992 | S. cerevisiae deletion strains, locus YLR371W, strain rom2, stronger effect = lower value 1.01 | S. cerevisiae deletion strains, locus YLR384C, strain iki3, stronger effect = lower value 0.996 | S. cerevisiae deletion strains, locus YLR418C, strain cdc73, stronger effect = lower value 1.01 | S. cerevisiae deletion strains, locus YML016C, strain PPZ1, stronger effect = lower value 1.01 | S. cerevisiae deletion strains, locus YML032C, strain rad52, stronger effect = lower value 1.04 | S. cerevisiae deletion strains, locus YML120C, strain ndi1, stronger effect = lower value 0.973 | S. cerevisiae deletion strains, locus YML124C, strain tub3, stronger effect = lower value 1.01 | S. cerevisiae deletion strains, locus YMR058W, strain fet3, stronger effect = lower value 0.994 | S. cerevisiae deletion strains, locus YMR078C, strain ctf18, stronger effect = lower value 1.01 | S. cerevisiae deletion strains, locus YMR125W, strain sto1, stronger effect = lower value 1.01 | S. cerevisiae deletion strains, locus YMR129W, stronger effect = lower value 1 | S. cerevisiae deletion strains, locus YMR205C, strain PFK2, stronger effect = lower value 0.993 | S. cerevisiae deletion strains, locus YMR223W, strain ubp8, stronger effect = lower value 0.986 | S. cerevisiae deletion strains, locus YMR231W, strain pep5, stronger effect = lower value 0.991 | S. cerevisiae deletion strains, locus YMR263W, strain SAP30, stronger effect = lower value 1 | S. cerevisiae deletion strains, locus YMR307W, strain GAS1, stronger effect = lower value 1 | S. cerevisiae deletion strains, locus YNL067W, strain RPL9B, stronger effect = lower value 1.03 | S. cerevisiae deletion strains, locus YNL071W, strain lat1, stronger effect = lower value 1 | S. cerevisiae deletion strains, locus YNL128W, strain TEP1, stronger effect = lower value 0.982 | S. cerevisiae deletion strains, locus YNL153C, strain GIM3, stronger effect = lower value 1.01 | S. cerevisiae deletion strains, locus YNL183C, strain NPR1, stronger effect = lower value 0.994 | S. cerevisiae deletion strains, locus YNL209W, strain ssb2, stronger effect = lower value 1.02 | S. cerevisiae deletion strains, locus YNL233W, strain BNI4, stronger effect = lower value 1.01 | S. cerevisiae deletion strains, locus YNL248C, strain rpa49, stronger effect = lower value 1.01 | S. cerevisiae deletion strains, locus YNL250W, strain rad50, stronger effect = lower value 1.01 | S. cerevisiae deletion strains, locus YNL271C, strain bni1, stronger effect = lower value 1.01 | S. cerevisiae deletion strains, locus YNL298W, strain CLA4, stronger effect = lower value 1.01 | S. cerevisiae deletion strains, locus YNL307C, strain MCK1, stronger effect = lower value 1.02 | S. cerevisiae deletion strains, locus YNL322C, strain KRE1 (second series), stronger effect = lower value 1 | S. cerevisiae deletion strains, locus YNL322C, strain KRE1, stronger effect = lower value 0.992 | S. cerevisiae deletion strains, locus YNR049C, strain mso1, stronger effect = lower value 1 | S. cerevisiae deletion strains, locus YNR052C, strain pop2, stronger effect = lower value 1.02 | S. cerevisiae deletion strains, locus YOL006C, strain TOP1, stronger effect = lower value 1.04 | S. cerevisiae deletion strains, locus YOL012C, strain htz1 1.61 | S. cerevisiae deletion strains, locus YOL147C, strain pex11, stronger effect = lower value 1.01 | S. cerevisiae deletion strains, locus YOR001W, strain rrp6, stronger effect = lower value 0.966 | S. cerevisiae deletion strains, locus YOR061W, strain CKA2, stronger effect = lower value 1 | S. cerevisiae deletion strains, locus YOR069W, strain VPS5, stronger effect = lower value 1 | S. cerevisiae deletion strains, locus YOR070C, strain gyp1, stronger effect = lower value 1 | S. cerevisiae deletion strains, locus YOR080W, strain dia2, stronger effect = lower value 0.986 | S. cerevisiae deletion strains, locus YOR083W, strain WHI5, stronger effect = lower value 0.959 | S. cerevisiae deletion strains, locus YOR106W, strain vam3, stronger effect = lower value 0.987 | S. cerevisiae deletion strains, locus YOR136W, strain idh2, stronger effect = lower value 1.01 | S. cerevisiae deletion strains, locus YOR144C, strain elg1, stronger effect = lower value 1.01 | S. cerevisiae deletion strains, locus YOR184W, strain ser1, stronger effect = lower value 1 | S. cerevisiae deletion strains, locus YOR231W, strain MKK1, stronger effect = lower value 1.02 | S. cerevisiae deletion strains, locus YOR265W, strain rbl2, stronger effect = lower value 0.995 | S. cerevisiae deletion strains, locus YOR270C, strain vph1, stronger effect = lower value 1.02 | S. cerevisiae deletion strains, locus YOR290C, strain snf2, stronger effect = lower value 1 | S. cerevisiae deletion strains, locus YOR316C, strain cot1, stronger effect = lower value 1.01 | S. cerevisiae deletion strains, locus YPL051W, strain arl3, stronger effect = lower value 0.988 | S. cerevisiae deletion strains, locus YPL055C, strain LGE1, stronger effect = lower value 0.982 | S. cerevisiae deletion strains, locus YPL078C, strain atp4, stronger effect = lower value 0.959 | S. cerevisiae deletion strains, locus YPL106C, strain sse1, stronger effect = lower value 1.02 | S. cerevisiae deletion strains, locus YPL240C, strain hsp82, stronger effect = lower value 1.01 | S. cerevisiae deletion strains, locus YPL241C, strain CIN2, stronger effect = lower value 0.996 | S. cerevisiae deletion strains, locus YPL256C, strain CLN2, stronger effect = lower value 1.1 | S. cerevisiae deletion strains, locus YPR119W, strain clb2, stronger effect = lower value 1.01 | S. cerevisiae deletion strains, locus YPR141C, strain kar3, stronger effect = lower value 1.01 | S. cerevisiae deletion strains, locus YPR163C, strain tif3, stronger effect = lower value 1.02 | S. cerevisiae deletion strains, locus YPR167C, strain met16, stronger effect = lower value 1.01 | S. cerevisiae deletion strains, strain wtn01, stronger effect = lower value 1.03 | S. cerevisiae strains, strain wild type, stronger effect = lower value 0.998
